# Rows were chosen to be rich in hits. Some 0.92% of all compounds tested hit in one or more screens of this group.
# LmPK inh = qHTS Assay for Inhibitors of Leishmania Mexicana Pyruvate Kinase (LmPK). 0.37% of 290,000 active. Potency, µM (series often up to 57.5 µM), for inactives: top-dose activity change, negative = inhibition, hits mostly inhibitors. AID 1721, 2009. purified LmPK, Kinase-Glo ATP luminescence, 1 h; further: on the % scale 0 is the no-effect control and ±100 the full control effect
# Target sequence (Q27686 whole entry, looked up): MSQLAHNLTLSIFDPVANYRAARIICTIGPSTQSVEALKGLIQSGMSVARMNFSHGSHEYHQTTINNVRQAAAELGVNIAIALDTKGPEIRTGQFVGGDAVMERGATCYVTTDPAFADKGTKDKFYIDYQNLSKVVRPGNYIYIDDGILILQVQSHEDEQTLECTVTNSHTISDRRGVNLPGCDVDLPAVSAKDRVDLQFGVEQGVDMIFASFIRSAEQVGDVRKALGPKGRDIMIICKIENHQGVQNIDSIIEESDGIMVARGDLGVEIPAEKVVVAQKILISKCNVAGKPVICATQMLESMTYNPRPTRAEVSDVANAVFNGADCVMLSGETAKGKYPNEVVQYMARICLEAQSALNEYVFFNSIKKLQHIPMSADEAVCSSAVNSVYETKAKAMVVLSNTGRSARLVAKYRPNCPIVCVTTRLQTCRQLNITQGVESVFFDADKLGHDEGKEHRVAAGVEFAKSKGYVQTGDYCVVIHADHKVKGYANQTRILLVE
#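 Pyruvate kinase activity monitored as ATP production (luciferase luminescence). Conditions: 0.1 nM enzyme, 0.5 mM PEP, 0.1 mM ADP, 1 h, RT; normalized against uninhibited and no-enzyme wells.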
# RE007 growth inh = qHTS Assay for Inhibitors of the HIV-1 protein Vpr; S. pombe RE007 Vpr strain, BacTiter-Glo ATP luminescence, 24 h; Potency, µM (highest dose often 92.2 µM), for inactives: at the highest dose activity change, negative = less growth, hits mostly inhibitors; 0.21% of 360,000 active; active means well fitted falling curve with a large enough effect; inconclusive means small, poorly fitted or top-dose-only effect; inactive means no such curve, though single readings can be large or run the other way; further: on the % scale 0 is the no-effect control and ±100 the full control effect; nearly all actives have a fitted effect of over 50% in size
#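 Fission yeast strain RE007, carrying one chromosomally integrated HIV-1 vpr copy, was seeded at OD 0.01 in PMG+AL medium with 23 nL pinned compound. After 24 h at 30 °C and 99% humidity, viability was read by BacTiter-Glo luminescence.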
# NS1 inh = qHTS Assay for Inhibitors of Influenza NS1 Protein Function; Potency, µM (titrated, usually from 46.1 µM), for the others: top-dose activity, positive = more growth; 0.4% of 270,000 active; AID 2326, 2010; calls by dose curve; further: actives are rising curves; nearly all actives have a fitted effect of over 50% in size
#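 Compounds were scored for reversing the slow growth caused by influenza A NS1 in S. cerevisiae, measured by optical density at 600 nm. Assay medium contained 2% galactose at pH 6.0; NS1-free yeast of the same strain were the positive control.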
# AMA1-RON2 inh = qHTS for Inhibitors of AMA1-RON; Towards Development of Antimalarial Drug Lead: Primary Screen; Plasmodium falciparum AMA1 (3D7) - RON2 peptide interaction; 0.2% of 360,000 active; Potency, µM (top dose mostly 58.2 µM), for the others: at the highest dose activity change, negative = inhibition, hits mostly inhibitors; AlphaScreen AMA1-biotinylated RON2 peptide binding;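 further: 0% = vehicle wells and -100% = peptide control; nearly all actives have a fitted effect of over 45% in size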
#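 AMA1 (3D7) with his tag at 25 nM final met compounds first, then biotinylated RON2 peptide at 25 nM; detection used donor plus acceptor beads, 10 µg/mL apiece, read by AlphaScreen after 30 min at room temperature.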
# Tb PYK inh = qHTS of Trypanosoma Brucei Inhibitors. pyruvate kinase (Trypanosoma brucei), Q57TT1. TbPYK enzyme, Kinase-Glo Plus ATP luminescence, 45 min. Potency, µM (top dose mostly 76.8 µM), without a hit: at the highest dose activity, negative = inhibition, most hits filed as inhibitors. 0.12% of 410,000 active. AID 624173, 2012; further: on the % scale 0 is the no-effect control and ±100 the full control effect; nearly all actives have a fitted effect of over 50% in size
#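 In this concentration-response screen, enzyme-free wells defined baseline while DMSO plates tracked drift. Each reaction combined TbPYK, substrate, compound and 130 uM ADP for 45 min at room temperature. Kinase-Glo Plus luminescence gave the signal.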
# Active calls of the source: *; u = inconclusive; x = no result given; [ ] = dose if it differs, or a comment. Unless noted, the call rests on the fitted dose curve; in most records, active means well fitted curve in the direction sought with a large enough effect; inconclusive means small, poorly fitted or top-dose-only effect, or another doubt; inactive means no such curve, though single readings can be large; an effect the other way counts as inactive or inconclusive. Potency means the concentration at half of the fitted maximal effect.
SMILES,LmPK inh,RE007 growth inh,NS1 inh,AMA1-RON2 inh,Tb PYK inh
Nc1cccc2cc(S(=O)(=O)Nc3ccc(C(=O)O)cc3)ccc12,x,x,9%,x,x
O=C(O)c1ccc(-n2c(-c3ccc(Br)cc3)n[nH]c2=S)cc1,7.1µM*,1%,7%,14%,u
CC(c1ccc(F)cc1)n1c(-c2ccc3ccccc3n2)n[nH]c1=S (stereo unspecified),11µM*,9%,-6%,30%,-13%
COc1cccc(OC)c1-c1cc(C(=O)NC2(C(=O)O)C3CC4CC(C3)CC2C4)nn1-c1ccnc2cc(Cl)ccc12 (stereo unspecified),x,x,x,x,-9%
COc1ccc2nc(NC(=O)c3cccs3)sc2c1,13µM*,u,-38%,-1%,4%
CCCNC[C@H](O)COc1ccccc1C(=O)CCc1ccccc1,x,x,-17%,x,x
O=C(N/N=C/c1ccc(N2CCOCC2)o1)c1cccc([N+](=O)[O-])c1,-3%,3%,u,53%,13µM*
Cc1ccc2c(c1)COc1c3ccc(C(=O)N4CCOCC4)cc3nn1-2,16µM*,-33%,-6%,-10%,-15%
CCOC(=O)N1CCN(C(=O)C2CCN(C(=O)c3ccccc3C)CC2)CC1,x,u,x,-1%,7.9µM*
O=C(Nc1cccc(S(=O)(=O)N2CCOCC2)c1)c1ccc2ccccc2n1,0%,-13%,4%,-4%,0%
COc1ccccc1Nc1c2c(nc3ccc(NC(=O)c4ccc(N(C)C)cc4)cc13)CCCC2,x,x,x,x,-3%
Cc1nn(-c2ccccc2)c(C)c1/C=N/n1c(-c2ccccc2Br)n[nH]c1=S,13µM*,13%,14%,57%,u
CCN(CC)c1ccc(N=Cc2ccc([N+](=O)[O-])o2)cc1,-30%,u,-37%,u,u
O=S(=O)(O)c1cc(O)ccc1O,x,-3%[18.4 µM],x,-10%,-6%
Cc1ccsc1C(=O)OCc1csc(-c2ccccc2)n1,16µM*,-13%,-57%,151%,-23%
CCC(NC(C)C)C(O)c1ccc(O)c(O)c1 (stereo unspecified),-16%,7%[18.4 µM],0%,-28%,-7%
O=Nc1c(O)c2ccccc2c2ccccc12,x,45µM*,x,6%,0%
CC(=O)O[C@]12CC[N@+]3(C)CCCC[C@@H]3[C-]1Nc1ccccc12,x,x,-6%,x,x
CCN1C(=O)CC(N2CCC(c3nc4ccccc4[nH]3)CC2)C1=O (stereo unspecified),9%,-3%,x,0%,5%
O=S(=O)(c1ccccc1)c1ccc(NCc2ccco2)cc1,8%,11%,-6%,18%,-2%
Cc1cc(C)c(NC(=O)c2c[nH]c(=S)n2-c2ccc(F)cc2)c(C)c1,u,19%,x,44%,7.9µM*
CCOc1ccc(N(C)S(=O)(=O)c2c(C(=O)N3CCC(C)CC3)c(C)n(C)c2C)cc1,x,x,x,x,-5%
Cc1ccsc1/C=N/Nc1nc(=O)[nH]nc1C,u,13µM*,x,-51%,u
Cc1ccccc1C(=O)N1CCC(C(=O)N2CCN(c3ncccn3)CC2)CC1,x,9%,x,-5%,0%
COc1ccc(N2C(=O)NC(=O)/C(=C/c3ccc([N+](=O)[O-])s3)C2=O)cc1,-2%,u,-41%,-5%,13µM*
SMILES,LmPK inh,RE007 growth inh,NS1 inh,AMA1-RON2 inh,Tb PYK inh
C[C@H](/C=C/[C@H](C)C(C)(C)O)[C@H]1CC[C@H]2/C(=C/C=C3C[C@@H](O)C[C@H](O)C3)CCC[C@]12C,x,x,x,x,7%
CCN(CC)C(=O)Nc1ccc(OC[C@H](O)CNC(C)(C)C)c(C(C)=O)c1,x,x,x,x,-8%
O=C(O/N=C1/CCCc2occc21)c1ccc(Cl)cc1Cl,-9%,-3%,3%,-9%,-10%
Cc1nc(-c2ccc(OCC(C)C)c(C#N)c2)sc1C(=O)O,x,x,x,x,-2%
CCC(=O)Oc1ccc(-c2nc(-c3cccnc3)no2)cc1,7.9µM*,u,-53%,-8%,-20%
Cc1ccc([N+](=O)[O-])c(-c2n[nH]c(=S)n2-c2cccc(Cl)c2)c1,18µM*,1%,3%,83%,3.2µM*
COC(=O)c1sc(NC(=O)c2ccc(C)o2)nc1C,u,-20%,-24%,-4%,-16%
O=C(Nc1nccs1)c1cn2ccccc2n1,25µM*,2%,-5%,109%,-4%
Cc1occc1C(=O)N/N=C/C=C/c1ccc(N(C)C)cc1,-4%,0%,-11%,72%,2%
CCCCc1nc2c(c3c1C[C@H](C)OC3)CN(S(=O)(=O)c1ccc(C#N)cc1)CC2,-7%[11.5 µM],x,x,x,x
COc1ccc(/C=N/Nc2ncccc2[N+](=O)[O-])c(OC)c1,25µM*,-9%,x,7%,u
CC(C)(C)NC(=O)NC(=O)CN1CCN(c2ccc(O)cc2)CC1,13µM*,-3%,x,7%,u
CC(C)(C)c1cc(NCCCn2ccnc2)n2ncc(-c3ccc(Cl)cc3)c2n1,1%,22µM*,-39%,52%,-3%
COC(=O)c1ccc2nc(-c3ccco3)c(Cc3ccc(OC)cc3C)n2c1,x,-3%,x,u,14µM*
CCN(CC)c1ccc(/C=C2\CCC(/C=C(\C#N)C(=O)Nc3ccccc3F)=C2N2CCOCC2)cc1,11µM*,-4%,-1%,-3%,-19%
CN(C)CCC(C#N)(c1ccccc1)c1ccccc1,x,x,-6%,x,x
C/C(=N\NC(=O)c1ccoc1C)c1ccccc1,14µM*,8%,-1%,85%,-17%
O=C(Nc1ccccc1)c1ccc(CSc2ccccn2)cc1,13µM*,u,28%,-12%,u
CNc1nc(NCc2ccc(N(C)C)cc2)c2sccc2n1,x,u,x,20µM*,-4%
O=C(O)c1ccc(N/N=C/c2c[nH]c3ccccc23)cc1,6%,-10%,4%,1%,-17%
CCCC(=O)N1c2nc(-c3ccco3)nn2C2(CCCCC2)[C@@H]2CCCC[C@@H]21,x,x,x,x,-10%
CC(=O)c1cc(NC(=O)c2ccccc2)c(=O)oc1C,-11%,-5%,3%,7%,-14%
CC1(C)CC(=O)C(C(c2ccc(F)cc2)C2C(=O)CC(C)(C)CC2=O)C(=O)C1,0%,-5%,13%,-4%[2.32 µM],1%
CC#CCC(C)[C@H](O)/C=C/C1[C@H](O)C[C@@H]2C/C(=C\CCCC(=O)O)C[C@H]12 (stereo partly specified),x,x,x,x,1%
CC(c1ncncc1F)[C@](O)(Cn1cncn1)c1ccc(F)cc1F (stereo partly specified),x,x,x,x,4%
CCN1C(=O)/C(=c2\o/c(=C3\C=Cc4ccccc4N3CC)c(=O)n2CC)SC1=S,-15%,-11%,-18%,-12%,-4%
CCOC(=O)CNCCC(=O)c1ccc(Br)cc1,-1%,35µM*,-46%,-4%,-9%
CCOC(=O)c1ccc(N2C(=O)c3[nH]nc(-c4ccc(OC)cc4)c3C2c2ccc(C)cc2)cc1 (stereo unspecified),x,x,x,x,-8%
Cc1ccc(C(=O)Nc2nc(C)c(C)s2)o1,14µM*,-29%,-14%,-6%,-24%
